Data as given in PubChem BioAssay (NCI).
“And” between values parts separate entries of the source, which are not always exact repeats. Equal values may be shown once. The panel holds about 79,000 compounds, 15% with a hit somewhere; the sample as a whole holds those more often. A number with no mark means an inactive call. The source made the active and inactive calls. Cut-off read from the data, not from the text of the source: active = growth inhibition above about 70%; inactive = the rest.

test: NCI Yeast Anticancer Drug Screen. Data for the cln2 rad14 strain (AID 165);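 note: 0% = growth equal to vehicle treated cultures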; conditions: S. cerevisiae cln2 rad14 strain, hits give high values; at 50.0 µM unless noted
In short: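 Test compounds were added to cln2 rad14 yeast cultures; inhibition of growth was then determined by comparison with vehicle treatment.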

SMILES | growth inhibition
O=[N+]([O-])c1cccc(/C=C/c2ccnc3ccccc23)c1 | 5.65%
CN1CCN(C2c3ccccc3OC(C)(C)C2O)CC1 (configuration not stated) | -25.8%
ClC(Cl)CN(Cc1ccccc1)c1ncc[nH]1 | -59.2%
CCN(CC)CCNc1ccc2ncn3c4cc(=O)ccc4c(O)c1c23 | 7.9%
Cc1cc[n+]2cc(-c3ccc(/C=N/N=C(N)N)cc3)n(C)c2c1 | 28.9%
C[C@H]1CC[C@@H]2O[C@@]23C(=O)OC2OC(C)(C)[C@@H]([C@H]2O)[C@]13C | -0.35%
CC(C)CNC(=O)c1ccccc1Cl | -32.4%
CC1=C(CCC(=O)O)C(=O)C(CCC(=O)O)C(C)(C)C1 (configuration not stated) | 56.6%
CC1=C2CC3=C(C)C(=O)O[C@H]3C[C@@H](C)[C@@H]2CC1 | 1.15%
O=S(=O)(O)C(I)S(=O)(=O)O | -18.2%
CC(C)(C1CCC([Si](C2CCCCC2)(C2CCCCC2)C2CCCCC2)CC1)[Si](C1CCCCC1)(C1CCCCC1)C1CCCCC1 (configuration not stated) | -7.2%
CCOP(=O)(OCC)/C(=C\n1c(=S)[nH]c2cc(C)ccc21)C(=O)OC | -4.4%
O=C(/C=C/c1ccc(OCC(=O)N2CCN(c3ccccc3)CC2)cc1)c1ccccc1 | -5.95%
CC1(C)N=C(N)N=C(N)N1c1ccc(N)cc1 | -36.8%
Cc1cc2nc3c(C(OC4OC(CO)C(O)C(O)C4O)C(O)CO)nn(-c4ccc(F)cc4)c3nc2cc1C (configuration not stated) | 25.6%
CCCCCCCCCCCCCCCc1ccc(N)c(OC2OC(CO)C(O)C(O)C2O)c1 (configuration not stated) | -8.15% and -28.3%
Cn1c2ccccc2c2nnc(NCCCO)nc21 | 43.3%
C=CCSCc1ccccc1 | 3.8%
Cc1ccccc1C(=O)C[n+]1ccccc1C | -21.6%
CN1C(=O)CCC1c1nc2ccccc2[nH]1 (configuration not stated) | -17.9%
C(/C=N/NC1=NCCN1)=N\NC1=NCCN1 | 2.85%

test: NCI Yeast Anticancer Drug Screen. Data for the bub3 strain (AID 167); conditions: S. cerevisiae bub3 mutant strain, hits give high values; at 50.0 µM unless noted
In short: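 Yeast carrying a defined mutation is treated with each compound, and growth is compared with that of vehicle-exposed cells to give inhibition.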

SMILES | growth inhibition
COc1cc2c(cc1OCc1ccccc1)C(Cc1cc(Br)sc1Br)=NCC2 | 70.5% (active)
C=C(NC(=O)C(c1ccccc1)c1ccccc1)C(=O)O | -1.9%
NC(=S)/N=C/C=C\c1ccccc1 | -13.8%
COC(OC)C(C)=O | -15.5%
Cc1[nH]n(-c2ccc(Cl)cc2)c(=O)c1N=Nc1cccc(C(F)(F)F)c1 | -2.05%
NC(Cc1ccc2nc3c4ccccc4c(=O)cc-3oc2c1)C(=O)O (configuration not stated) | 10.1%
Cc1cccc[n+]1C | 22.9%
Cc1ccc(-c2ccc(C)cc2C(=O)O)c(C(=O)O)c1 | -2.5%
CC(=O)N1C(=O)CC23c4cccc([N+](=O)[O-])c4C(=O)N2CCCN13 (configuration not stated) | -21.8%
CCCCCCOc1ccccc1CO | -8.15%
Cc1ccccc1C(=O)c1ccccc1C | -1.55%
O=c1[nH]c(Br)nc2c(N3CCCCC3)c[nH]c12 | -3.05%
COc1ccc(-c2cc(-c3ccco3)c(C#N)c(=O)[nH]2)cc1 | 8.65%
[O-]c1nn(-c2ccccc2)n[n+]1-c1ccccc1 | -10.8%
O=C(CCl)Nc1cc2ccccc2oc1=O | 5.45%
CCOC(=O)c1ccc(NC(=O)Nc2cc(Cl)ccc2C)cc1 | 36.2%
CCN(CC)Cc1cc(O)ccc1NCCCNc1ccnc2cc(Cl)ccc12 | -7.05%
C/C(=N\NS(=O)(=O)c1ccc(C)cc1)c1cccs1 | 10.2%
Nc1ccccc1[N+](=O)[O-] | 1.5%
O=[N+]([O-])c1cccc(/C=C/c2ccnc3ccccc23)c1 | 19.4%
CN1CCN(C2c3ccccc3OC(C)(C)C2O)CC1 (configuration not stated) | -15.7%
ClC(Cl)CN(Cc1ccccc1)c1ncc[nH]1 | 8.05%
CCN(CC)CCNc1ccc2ncn3c4cc(=O)ccc4c(O)c1c23 | -7.85%
Cc1cc[n+]2cc(-c3ccc(/C=N/N=C(N)N)cc3)n(C)c2c1 | -8.75%
C[C@H]1CC[C@@H]2O[C@@]23C(=O)OC2OC(C)(C)[C@@H]([C@H]2O)[C@]13C | -5.2%
CC(C)CNC(=O)c1ccccc1Cl | 2.55%
